Experimental findings from PubChem BioAssay AID2235 (The Scripps Research Institute Molecular Screening Center, 2010) are described below.

Structures are written as SMILES. About 2,800 (0.88%) of roughly 320,000 compounds were called active.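 The calls were made as follows: active = inhibition above the mean inhibition of all tested compounds plus 3 SD, computed separately for each screening campaign (cut at about 15% in these data); inactive = the rest.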 The sample as a whole holds a higher share of actives than the screen did.

The target in the test is Serine/threonine-protein phosphatase PP1-alpha catalytic subunit (Homo sapiens) (UniProt P62136). Kind of test: inhibition of human PP1 catalytic subunit – biochemical, fluorescence, OMFP substrate, single point, counter-screen for PP5 inhibitor project, primary screen (AID 2235). The following applies: purified PP1alpha, at 6.7 µM, stronger effect = higher value.
Chain of Serine/threonine-protein phosphatase PP1-alpha catalytic subunit (Homo sapiens) (P62136 whole entry, looked up): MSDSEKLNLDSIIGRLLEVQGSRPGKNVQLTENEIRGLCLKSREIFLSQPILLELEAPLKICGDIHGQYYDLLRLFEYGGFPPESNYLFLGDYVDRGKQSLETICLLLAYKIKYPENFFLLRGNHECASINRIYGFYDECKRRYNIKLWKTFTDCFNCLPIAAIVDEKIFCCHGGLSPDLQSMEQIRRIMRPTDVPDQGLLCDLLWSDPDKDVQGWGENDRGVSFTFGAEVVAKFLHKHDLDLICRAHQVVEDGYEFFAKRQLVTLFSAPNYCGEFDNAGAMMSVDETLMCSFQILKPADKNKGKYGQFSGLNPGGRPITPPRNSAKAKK
For `Cc1ccnc(N2CCN(C(=O)CSc3nc4ccccc4nc3N3CCCCC3)CC2)c1`, the inhibition (as a rule, the relative decrease from the control value, in per cent) is 2.11% (inactive).
Regarding `COCCC(=O)N1CCC(Oc2ccc(C(=O)NCc3ccon3)cc2)CC1`, the inhibition is -0.97% (inactive).
Under `O=C(COc1ccc(S(=O)(=O)NCc2ccccc2)cc1)N1CCOCC1` stands 0.87% (inactive); under `COC(C[C@@H](O)C[C@@H](O)[C@H](C)OCc1ccccc1)OC`, 0.46% (inactive); under `CC(=O)[C@@]12O[C@@H]1C[C@H]1[C@@H]3CC[C@H]4C[C@@H](O)CC[C@]4(C)[C@H]3CC[C@@]12C`, 0.47% (inactive).
Consider `CCn1cc(C(=O)NC2CCCCCC2)c(=O)c2cc(S(=O)(=O)N3CCCCC3)ccc21`, for which the inhibition is -1.18% (inactive).
For `O=C(NCCN1CCOCC1)c1cc(-c2cccs2)nc2ccccc12`, the inhibition was -5.13% (inactive).
The same measure for `Cc1ccc2cc(CCNC(=O)c3ccc4c(c3)OCO4)c(=O)[nH]c2c1`: 0.9% (inactive).
The same measure for `CCOc1ccc(/C=C/C(=O)OCC(=O)c2ccccc2OC)cc1OC`: 23.7% (active).
Under `CCOC(=O)c1ccc[n+](CC(=O)Nc2ccccc2OC(F)F)c1` stands -3.16% (inactive).
With `Cc1cc(C)nc(-n2ncc3c2CC(c2ccc(C(C)C)cc2)CC3=O)n1` (centres undefined), the inhibition is 15.3% (active).
Turning to `CN1C(=O)/C(=C\c2ccc(-c3ccccc3)o2)SC1=S`, the inhibition is -2.09% (inactive).
Consider `CN(C(=O)CSc1nnc(-c2n[nH]c3ccccc23)o1)c1ccccc1`, for which the inhibition is -3.45% (inactive).
Under `COc1ccc(NC(=O)c2cc(-c3ccc(C)o3)nc3ccccc23)cc1` stands -1.75% (inactive); under `NC(=O)c1ccsc1NC(=O)COC(=O)Cc1n[nH]c(=O)c2ccccc12`, -0.46% (inactive); under `CC(=O)c1ccc(N2CCN(S(=O)(=O)c3ccc4c(c3)CC(=O)N4C)CC2)cc1`, 20.6% (active).
The same measure for `CC1(C)O[C@@H]2[C@H](O1)[C@@H](CO)O[C@H]2n1c(N2CCCCC2)nc2c(N)ncnc21`: -3.13% (inactive); for `COc1ccc(NC(=O)CSc2nnc(-c3ccccc3F)n2C2CC2)cc1S(N)(=O)=O`: -2.33% (inactive).
The same measure for `Cc1cccc(N(Cc2ccccc2)C(=O)c2ccccc2F)c1`: 0.11% (inactive); for `N#Cc1c(-c2ccccc2)nc(SCc2cccc(C(F)(F)F)c2)[nH]c1=O`: 22.1% (active).
Regarding `Cc1nn(-c2ccccc2)c2[nH]c(C(F)(F)F)cc(=O)c12`, the inhibition was 2.68% (inactive).
The same measure for `COc1ccc2c(CN3CCN(S(=O)(=O)c4cccs4)CC3)cc(=O)oc2c1`: 4.63% (inactive); for `CCn1c(SCC(=O)Nc2cc(C)ccc2C)nnc1-c1cnccn1`: 20.4% (active).
For the compound `C#CCOCCOCCOCCNc1nc(N2CCN(C(=O)C([C@@H](C)CC)n3cc(C(N)COC(=O)C(F)(F)F)nn3)CC2)nc(N2CCN(C(=O)[C@H](CCCCN)n3cc(C(N)CC(C)C)nn3)CC2)n1` (some centres undefined), the inhibition was 8.45% (inactive).
As for `COC(=O)CC(=O)N1CCN(c2ccc(Cl)c(Cl)c2)CC1`, the inhibition is -1.17% (inactive).
For `Cc1noc(/C=C/c2ccco2)c1S(=O)(=O)N1CCC(C(=O)N2CCc3ccccc32)CC1`, the inhibition is 15.4% (active).
For the compound `Cc1nnc(NC(=O)CCC(=O)N2CCC(C)CC2)s1`, the inhibition was -0.54% (inactive).
Consider `O=C(Nn1c(SCc2ccc([N+](=O)[O-])cc2)nc2ccccc2c1=O)c1ccc(F)cc1`, for which the inhibition is 15.9% (active).
The same measure for `Cc1ccc(N2C(=O)C3C4C=CC(CC4)C3C2=O)cc1Br` (centres undefined): -2.3% (inactive).
The same measure for `CCC(C)N(C(=O)CSc1nnnn1-c1ccccc1OC)C1CCS(=O)(=O)C1` (centres undefined): -1.76% (inactive); for `CCOC(=O)N1CCN(C(=O)c2ccc3c(=O)n(CCc4ccc(OC)c(OC)c4)c(=O)[nH]c3c2)CC1`: 4.83% (inactive); for `O=C(c1cn(-c2ccccc2)nc1-c1cccnc1)N1CCN(S(=O)(=O)c2ccccc2F)CC1`: -1.36% (inactive).
Under `C=CCn1c(=NC(=O)c2ccc(S(=O)(=O)N3CCCC3)cc2)sc2cc(NC(C)=O)ccc21` stands 21.1% (active); under `Cc1nc2cccnc2nc1C`, 2.22% (inactive).
As to `Cc1cc(-c2csc(N)n2)c(C)n1Cc1ccccc1`, the inhibition was 14.8% (inactive).
Under `O=C(CN1CCN(c2ccc(F)cc2)CC1)Nc1ccccc1` stands 2.42% (inactive); under `C#CCCCc1nc2ccccc2c(=O)n1N`, -2.85% (inactive); under `CCc1ccc(NC(=O)CSc2nnc(-c3cnccn3)n2Cc2ccco2)cc1`, 2.61% (inactive).
The same measure for `CCC(c1nnnn1C1CCCC1)N(Cc1cccs1)Cc1cc2cccc(C)c2[nH]c1=O` (centres undefined): 16.5% (active); for `Cc1ccnc(NC(=O)c2ccc(Cl)c([N+](=O)[O-])c2)c1`: -0.42% (inactive); for `CCOc1ccccc1N1CN(Cc2ccccc2)CNC1=S`: -3.54% (inactive).
The same measure for `O=C(NCc1ccc2c(c1)OCO2)c1cc(F)c(F)cc1Cl`: 2.6% (inactive); for `Cc1noc(C)c1S(=O)(=O)NCCc1ccc(S(N)(=O)=O)cc1`: -1.43% (inactive); for `COc1ccc(C(=O)c2c3ccc([N+](=O)[O-])cc3[n+]([O-])n2CCCN)cc1`: 5.14% (inactive).
For the compound `CC(=O)c1c(C)[nH]c(C(=O)OCC(=O)Nc2sc3c(c2C#N)CCCC3)c1C`, the inhibition is 8.8% (inactive).
Under `CCOC(=O)c1nn(-c2cccc(C)c2)cc1C(=O)c1ccccc1` stands 1.33% (inactive); under `CSc1ccc(/C=N\NC(=O)CC(=O)NC(C)C)cc1`, -3.41% (inactive).
For the compound `CCC(C)(C)NC(=O)C(c1ccc(O)cc1)N(C(=O)Cn1nnc2ccccc21)c1ccc(NC(C)=O)cc1` (centres undefined), the inhibition was 4.46% (inactive).
The same measure for `CCC(=C/c1sc2ccc3ccccc3c2[n+]1C)/C=C1\Sc2ccc3ccccc3c2N1C`: 79.3% (active); for `CCN(CCCNC(=O)c1ccc2c(c1)NC(=O)CN2C)c1cccc(C)c1`: -0.43% (inactive); for `O=C(Nc1ccc2ccccc2c1)Nc1ccc2snnc2c1`: 13.3% (inactive).
Under `Nc1ccc2nc3c(=O)[nH]c(=S)[nH]c3nc2c1` stands 41.9% (active); under `Cc1nccc(-c2ccc(-n3c(C)ccc3C)cc2)n1`, -1.67% (inactive).
Take `CN(C)CCNC(=O)c1[nH]nc2c1CCc1ccccc1-2`: the inhibition was -1.2% (inactive).
As to `COc1ccc(/C=N/NC(=O)c2ccc3c(c2)OCCO3)c(OC)c1`, the inhibition was -5.02% (inactive).
The same measure for `Cc1cccc(NC(=O)c2ccc(S(=O)(=O)N(C)CC3CCCO3)cc2)c1C` (centres undefined): 0.75% (inactive).
The same measure for `COCCN(CCOC)S(=O)(=O)c1ccc(C(=O)Nc2nc3c(s2)CCc2ccccc2-3)cc1`: 22.6% (active).
For `CC(C)Cn1c(N)c(C(=O)COC(=O)C2CCCN2C(=O)c2cccs2)c(=O)n(C)c1=O` (centres undefined), the inhibition was 3.85% (inactive).
Under `C=C(Br)Cn1c(CCCC)nc2ccccc21` stands -2.53% (inactive); under `CC(=O)c1cccc(NC(=O)COc2ccc(S(=O)(=O)N3CCOCC3)cc2)c1`, -2.4% (inactive); under `C/C(CC(O)(/C=N/O)c1ccccc1)=N\O` (centres undefined), 31.4% (active).
Under `CC1CCCCN1S(=O)(=O)CCNC(=O)c1ccccc1` (centres undefined) stands -2.78% (inactive).
Take `COc1ccc(CCN2C(=O)c3[nH]nc(-c4ccccc4O)c3C2c2ccc(C)cc2)cc1OC` (centres undefined): the inhibition is 6.53% (inactive).
On to `CN(C)[C@@H]1C(=O)C(C(N)=O)=C(O)[C@@]2(O)C(=O)C3=C(O)c4c(O)ccc(Cl)c4[C@@H](O)[C@H]3C[C@@H]12`, for which the inhibition was 5.56% (inactive).
Under `Cn1c(=N)n(CC(O)c2cccs2)c2ccccc21` (centres undefined) stands 2.31% (inactive); under `CCN(CC)Cc1c(C(=O)N/N=C/c2cccc(OCc3ccc(F)cc3)c2)nnn1-c1nonc1N`, -5.41% (inactive); under `Cc1cc(C(=O)CCl)c(C)n1CC1COc2ccccc2O1` (centres undefined), -1.57% (inactive).
As to `COCC(C)NC(=O)COc1nncc2ccccc12` (centres undefined), the inhibition is -1.71% (inactive).
Regarding `COc1ccc(C2=NS(=O)(=O)N(C)C(C(=O)NC(C)c3ccccc3)=C2)cc1` (centres undefined), the inhibition is -1.27% (inactive).
Under `COc1ccc(-c2nn(-c3ccccc3)cc2/C=C2/SC(=S)N(CCCC(=O)O)C2=O)c(C)c1` stands 23.3% (active); under `Fc1ccc(/C=N/n2c(COc3ccccc3)n[nH]c2=S)cc1`, 1.88% (inactive).
Regarding `CCN(CC)c1ccc(NC(=O)CN2C(=O)NC3(CCc4ccccc43)C2=O)cc1` (centres undefined), the inhibition was 3.2% (inactive).
Under `CCc1ccc(-c2nn(-c3ccccc3)cc2CSC(=N)N)cc1` stands 16.1% (active); under `C/C(=N\c1nc2ccccc2n1C)c1cc(Cl)ccc1O`, 22% (active).
As for `COc1ccc(NCCc2ccccn2)cc1`, the inhibition is 1.13% (inactive).
As to `COC(=O)C1NN=C(C(=O)c2ccc(Br)cc2)C1c1cccc(Br)c1` (centres undefined), the inhibition was 1.62% (inactive).
The same measure for `CCOc1ccc(S(=O)(=O)NCc2ccc3c(c2)OCO3)cc1C`: 1.37% (inactive).
As to `c1ccc(-c2cc(-c3nnc4sc(-c5ccccn5)nn34)[nH]n2)cc1`, the inhibition was 14% (inactive).
Under `Cc1ccc2nc(N3C(=O)C(O)=C(C(=O)c4ccco4)C3c3cccc(O)c3)sc2c1` (centres undefined) stands 21.7% (active); under `CSC1=NCCN1C(=O)Cc1cccc2ccccc12`, -1.43% (inactive).
Under `Cc1ccc(NC(=S)NC(NC(=O)Cc2cccc3ccccc23)C(Cl)(Cl)Cl)cc1` (centres undefined) stands 16.6% (active); under `CCCOc1ccc(C2c3c(oc4cc(C)c(C)cc4c3=O)C(=O)N2CCCN2CCOCC2)cc1` (centres undefined), 3.82% (inactive); under `O=Cc1c(Cl)cccc1Cl`, -3.41% (inactive).
The same measure for `CCC(C)N(C(=O)COC(=O)c1nc(Cl)ccc1Cl)C1CCS(=O)(=O)C1` (centres undefined): -0.12% (inactive).
